From PubChem BioAssay AID1159580 (chemical genetic matrix, 2015)
Out of some 5,500 compounds screened, about 2,000 (36%) were called active. Another 18% or so got no clear call; they are omitted. Rule as the data show it: active = normalized growth mostly below about 0.91 (no sharp cut-off); inconclusive = no clear call, values can overlap the other calls; inactive = mostly above about 0.92. Some of the results follow.

Test: chemical genetic growth profiling, strain panel (AID 1159580);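 also: tested at 20 µM; growth read once vehicle control cultures reached saturation at 30 °C; 1 = growth at the plate median or of vehicle wells; lower values mean less growth of the strain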
Settings: growth OD

Measured: normalized growth

CCN1CCCC(OC(=O)C(c2ccccc2)c2ccccc2)C1 (centres undefined)
inactive: S. cerevisiae deletion strains, locus YJR075W, strain HOC1, stronger effect = lower value 1 | S. cerevisiae deletion strains, locus YKL009W, strain mrt4, stronger effect = lower value 1.02 | S. cerevisiae deletion strains, locus YKL068W, stronger effect = lower value 0.999 | S. cerevisiae deletion strains, locus YKL085W, strain MDH1 (second series), stronger effect = lower value 1.01 | S. cerevisiae deletion strains, locus YKL085W, strain MDH1, stronger effect = lower value 1.01 | S. cerevisiae deletion strains, locus YKL160W, strain elf1, stronger effect = lower value 0.983 | S. cerevisiae deletion strains, locus YKL190W, strain CNB1, stronger effect = lower value 1.01 | S. cerevisiae deletion strains, locus YKR001C, strain vps1, stronger effect = lower value 1.02 | S. cerevisiae deletion strains, locus YKR026C, strain gcn3, stronger effect = lower value 0.996 | S. cerevisiae deletion strains, locus YKR091W, strain srl3, stronger effect = lower value 0.992 | S. cerevisiae deletion strains, locus YLL001W, strain dnm1, stronger effect = lower value 0.971 | S. cerevisiae deletion strains, locus YLL026W, stronger effect = lower value 0.992 | S. cerevisiae deletion strains, locus YLL041C, strain sdh2, stronger effect = lower value 0.987 | S. cerevisiae deletion strains, locus YLR027C, strain aat2, stronger effect = lower value 0.983 | S. cerevisiae deletion strains, locus YLR039C, strain RIC1, stronger effect = lower value 1.07 | S. cerevisiae deletion strains, locus YLR058C, strain SHM2, stronger effect = lower value 1.01 | S. cerevisiae deletion strains, locus YLR102C, strain apc9, stronger effect = lower value 1.01 | S. cerevisiae deletion strains, locus YLR113W, strain HOG1, stronger effect = lower value 0.958 | S. cerevisiae deletion strains, locus YLR221C, strain rsa3, stronger effect = lower value 0.991 | S. cerevisiae deletion strains, locus YLR258W, strain gsy2, stronger effect = lower value 0.977 | S. cerevisiae deletion strains, locus YLR262C, strain YPT6 (second series), stronger effect = lower value 1.02 | S. cerevisiae deletion strains, locus YLR262C, strain YPT6, stronger effect = lower value 1.08 | S. cerevisiae deletion strains, locus YLR268W, strain sec22, stronger effect = lower value 1.01 | S. cerevisiae deletion strains, locus YLR320W, strain mms22, stronger effect = lower value 0.982 | S. cerevisiae deletion strains, locus YLR330W, strain CHS5, stronger effect = lower value 1.02 | S. cerevisiae deletion strains, locus YLR342W, strain FKS1 (second series), stronger effect = lower value 1.01 | S. cerevisiae deletion strains, locus YLR342W, strain FKS1, stronger effect = lower value 0.985 | S. cerevisiae deletion strains, locus YLR357W, strain rsc2, stronger effect = lower value 0.933 | S. cerevisiae deletion strains, locus YLR370C, strain arc18, stronger effect = lower value 0.994 | S. cerevisiae deletion strains, locus YLR371W, strain rom2, stronger effect = lower value 1.01 | S. cerevisiae deletion strains, locus YLR384C, strain iki3, stronger effect = lower value 0.983 | S. cerevisiae deletion strains, locus YLR418C, strain cdc73, stronger effect = lower value 0.998 | S. cerevisiae deletion strains, locus YML016C, strain PPZ1, stronger effect = lower value 1 | S. cerevisiae deletion strains, locus YML032C, strain rad52, stronger effect = lower value 1.01 | S. cerevisiae deletion strains, locus YML120C, strain ndi1, stronger effect = lower value 0.961 | S. cerevisiae deletion strains, locus YML124C, strain tub3, stronger effect = lower value 1 | S. cerevisiae deletion strains, locus YMR058W, strain fet3, stronger effect = lower value 0.982 | S. cerevisiae deletion strains, locus YMR078C, strain ctf18, stronger effect = lower value 1 | S. cerevisiae deletion strains, locus YMR125W, strain sto1, stronger effect = lower value 0.977 | S. cerevisiae deletion strains, locus YMR129W, stronger effect = lower value 0.969 | S. cerevisiae deletion strains, locus YMR205C, strain PFK2, stronger effect = lower value 0.984 | S. cerevisiae deletion strains, locus YMR223W, strain ubp8, stronger effect = lower value 1.01 | S. cerevisiae deletion strains, locus YMR231W, strain pep5, stronger effect = lower value 0.998 | S. cerevisiae deletion strains, locus YMR307W, strain GAS1, stronger effect = lower value 1.09 | S. cerevisiae deletion strains, locus YNL067W, strain RPL9B, stronger effect = lower value 1.01 | S. cerevisiae deletion strains, locus YNL071W, strain lat1, stronger effect = lower value 0.973 | S. cerevisiae deletion strains, locus YNL153C, strain GIM3, stronger effect = lower value 0.992 | S. cerevisiae deletion strains, locus YNL183C, strain NPR1, stronger effect = lower value 0.943 | S. cerevisiae deletion strains, locus YNL209W, strain ssb2, stronger effect = lower value 1.01 | S. cerevisiae deletion strains, locus YNL233W, strain BNI4, stronger effect = lower value 1.01 | S. cerevisiae deletion strains, locus YNL248C, strain rpa49, stronger effect = lower value 0.989 | S. cerevisiae deletion strains, locus YNL250W, strain rad50, stronger effect = lower value 1 | S. cerevisiae deletion strains, locus YNL271C, strain bni1, stronger effect = lower value 1.01 | S. cerevisiae deletion strains, locus YNL298W, strain CLA4, stronger effect = lower value 1.01 | S. cerevisiae deletion strains, locus YNL307C, strain MCK1, stronger effect = lower value 1.01 | S. cerevisiae deletion strains, locus YNL322C, strain KRE1 (second series), stronger effect = lower value 0.992 | S. cerevisiae deletion strains, locus YNL322C, strain KRE1, stronger effect = lower value 1.01 | S. cerevisiae deletion strains, locus YNR049C, strain mso1, stronger effect = lower value 0.981 | S. cerevisiae deletion strains, locus YNR052C, strain pop2, stronger effect = lower value 1.02 | S. cerevisiae deletion strains, locus YOL006C, strain TOP1, stronger effect = lower value 0.982 | S. cerevisiae deletion strains, locus YOL012C, strain htz1 1.06 | S. cerevisiae deletion strains, locus YOL147C, strain pex11, stronger effect = lower value 1 | S. cerevisiae deletion strains, locus YOR001W, strain rrp6, stronger effect = lower value 0.973 | S. cerevisiae deletion strains, locus YOR061W, strain CKA2, stronger effect = lower value 1.01 | S. cerevisiae deletion strains, locus YOR069W, strain VPS5, stronger effect = lower value 1.01 | S. cerevisiae deletion strains, locus YOR070C, strain gyp1, stronger effect = lower value 0.998 | S. cerevisiae deletion strains, locus YOR080W, strain dia2, stronger effect = lower value 0.975 | S. cerevisiae deletion strains, locus YOR083W, strain WHI5, stronger effect = lower value 0.98 | S. cerevisiae deletion strains, locus YOR106W, strain vam3, stronger effect = lower value 0.988 | S. cerevisiae deletion strains, locus YOR136W, strain idh2, stronger effect = lower value 1 | S. cerevisiae deletion strains, locus YOR144C, strain elg1, stronger effect = lower value 0.996 | S. cerevisiae deletion strains, locus YOR184W, strain ser1, stronger effect = lower value 1.04 | S. cerevisiae deletion strains, locus YOR231W, strain MKK1, stronger effect = lower value 0.983 | S. cerevisiae deletion strains, locus YOR265W, strain rbl2, stronger effect = lower value 0.995 | S. cerevisiae deletion strains, locus YOR270C, strain vph1, stronger effect = lower value 0.987 | S. cerevisiae deletion strains, locus YOR290C, strain snf2, stronger effect = lower value 0.98 | S. cerevisiae deletion strains, locus YOR316C, strain cot1, stronger effect = lower value 1.01 | S. cerevisiae deletion strains, locus YPL051W, strain arl3, stronger effect = lower value 0.988 | S. cerevisiae deletion strains, locus YPL055C, strain LGE1, stronger effect = lower value 0.996 | S. cerevisiae deletion strains, locus YPL078C, strain atp4, stronger effect = lower value 0.974 | S. cerevisiae deletion strains, locus YPL106C, strain sse1, stronger effect = lower value 0.97 | S. cerevisiae deletion strains, locus YPL240C, strain hsp82, stronger effect = lower value 0.991 | S. cerevisiae deletion strains, locus YPL256C, strain CLN2, stronger effect = lower value 0.979 | S. cerevisiae deletion strains, locus YPR119W, strain clb2, stronger effect = lower value 1.01 | S. cerevisiae deletion strains, locus YPR141C, strain kar3, stronger effect = lower value 1 | S. cerevisiae deletion strains, locus YPR163C, strain tif3, stronger effect = lower value 1 | S. cerevisiae deletion strains, locus YPR167C, strain met16, stronger effect = lower value 1.01 | S. cerevisiae deletion strains, strain wtn01, stronger effect = lower value 1 | S. cerevisiae strains, strain wild type, stronger effect = lower value 1.01
